Compound activity from PubChem BioAssay.
MITF inh – blocks human microphthalmia-associated transcription factor; O75030; AlphaScreen MITF homodimerization, bead proximity signal; inhibition, % at 2.6 µM; hit rate 0.91% among 650,000; in the data active = inhibition above about 50%
GPR151 activ – activates the human receptor GPR151; Q8TDV0; PathHunter beta-arrestin GPR151 cells, luminescence; activation, % at 11.2 µM; hit rate 1% among 650,000; AID 1508602; in the data active = activation above about 4.9%
Target sequence (Q8TDV0 whole entry, looked up): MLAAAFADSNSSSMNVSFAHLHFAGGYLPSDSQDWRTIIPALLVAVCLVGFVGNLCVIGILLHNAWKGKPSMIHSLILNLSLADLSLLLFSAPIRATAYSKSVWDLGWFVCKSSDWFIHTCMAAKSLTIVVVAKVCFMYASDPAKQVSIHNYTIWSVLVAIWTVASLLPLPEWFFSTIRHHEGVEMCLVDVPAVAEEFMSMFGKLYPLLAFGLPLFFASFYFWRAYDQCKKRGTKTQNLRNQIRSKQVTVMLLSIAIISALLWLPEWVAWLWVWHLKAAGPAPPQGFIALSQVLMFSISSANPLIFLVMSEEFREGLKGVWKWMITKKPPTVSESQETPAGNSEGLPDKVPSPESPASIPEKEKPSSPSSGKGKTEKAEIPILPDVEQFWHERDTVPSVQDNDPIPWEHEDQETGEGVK
FBW7 act – human FBW7 E3 ligase activation, primary screen; Q969H0; AlphaScreen FBW7–phospho-cyclin E peptide binding, activator screen; normalized activity (activation), % at 26.1 µM; hit rate 0.13% among 650,000; AID 1259310; in the data active = normalized activity above about 1.9%;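 also: purified mutant Fbw7 with reduced substrate affinity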
TEAD-YAP inh – TEAD-YAP interaction inhibition. HEK-TIYL cells, TEAD-Gal4/YAP UAS-luciferase luminescence. inhibition, % at 9.12 µM. hit rate 1.4% among 640,000; in the data active = inhibition above about 32%
GPR151 confirm – confirmation of human GPR151 activators; shares compounds with GPR151 activ; GPR151 PathHunter beta-arrestin cells, luminescence, 90 min; % of EA-reagent control over plate median; activation, % at 11.2 µM; 6,700 tested, under 10 active;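 active = mean percent activation across replicates above the confirmation screen cutoff of 4.91%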
GPR119 ag – activates human GPR119 in a GPR151 counter-screen; shares compounds with GPR151 activ; GPR119 PathHunter beta-arrestin cells, luminescence, 90 min; 0 = compound-well median, 100 = enzyme-acceptor control; activation, % at 11.2 µM; hit rate 0.3% among 6,700;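 active = mean percent activation in the counterscreen above 29.09%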;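 also: counterscreen on off-target GPR119 to flag nonselective hits from the GPR151 activator screen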
A number is an active result. This is a sample that favours compounds with a hit; in the whole collection about 3.4% have one here.

How did O=C(O)c1ccc(Cn2cc(Cl)c([N+](=O)[O-])n2)cc1 do in these assays?
MITF inh: inactive; GPR151 activ: inactive; FBW7 act: inactive; TEAD-YAP inh: inactive

Results for COc1ccc(N(CC(=O)NCCc2ccc(F)cc2)S(=O)(=O)c2ccccc2)c(OC)c1 ?
MITF inh: inactive; GPR151 activ: inactive; FBW7 act: inactive; TEAD-YAP inh: inactive

Results for NC(=O)c1c(NS(=O)(=O)c2ccc(F)c(F)c2)sc2c1CCC2 ?
MITF inh: inactive; GPR151 activ: inactive; FBW7 act: inactive; TEAD-YAP inh: inactive

How did Cc1csc(NC(=O)CSCC(=O)Nc2ccccc2)n1 do in these assays?
MITF inh: inactive; GPR151 activ: 6.9; FBW7 act: inactive; TEAD-YAP inh: inactive; GPR151 confirm: inactive; GPR119 ag: inactive

Results for C=CCN(c1ccccc1)S(=O)(=O)c1ccc(F)c(C(=O)NCC(OC)OC)c1 ?
MITF inh: inactive; GPR151 activ: inactive; FBW7 act: inactive; TEAD-YAP inh: inactive

How did CCN(CC)C(=O)CSc1nnc(Cc2ccccc2)n1C do in these assays?
MITF inh: inactive; GPR151 activ: inactive; FBW7 act: inactive; TEAD-YAP inh: inactive

What do the screens show for `CC(=O)O[C@]1(C(C)=O)CC[C@H]2[C@@H]3C=C(Cl)C4=CC(=O)CC[C@]4(C)[C@H]3CC[C@@]21C`?
MITF inh: inactive; GPR151 activ: 5.2; FBW7 act: inactive; GPR151 confirm: inactive; GPR119 ag: inactive

What do the screens show for `N#CC1=C(N)Oc2n[nH]c(-c3ccccc3)c2C1c1ccc(Cl)c([N+](=O)[O-])c1` (stereo unspecified)?
MITF inh: inactive; GPR151 activ: 6.1; FBW7 act: inactive; TEAD-YAP inh: inactive; GPR151 confirm: inactive; GPR119 ag: inactive

What do the screens show for `CCOc1ccc(C)cc1S(=O)(=O)NCC(c1cccn1C)N1CCCC1` (stereo unspecified)?
MITF inh: inactive; GPR151 activ: 5.2; FBW7 act: inactive; TEAD-YAP inh: inactive; GPR151 confirm: inactive; GPR119 ag: inactive

How did CCOc1cc(/C=C(\C#N)C(=O)c2ccccc2)ccc1OCCn1c([N+](=O)[O-])cnc1C do in these assays?
MITF inh: inactive; GPR151 activ: 8.9; FBW7 act: inactive; TEAD-YAP inh: inactive; GPR151 confirm: inactive; GPR119 ag: inactive

Results for CCn1cc(C(=O)N2C[C@H](C(=O)OC)[C@@H](c3ccc(F)cc3)C2)cn1 ?
MITF inh: inactive; GPR151 activ: inactive; FBW7 act: inactive; TEAD-YAP inh: inactive

What do the screens show for `CC(CCc1ccccc1)Nc1cc(N2CCN(C(=O)c3ccccc3F)CC2)ccc1[N+](=O)[O-]` (stereo unspecified)?
MITF inh: inactive; GPR151 activ: inactive; FBW7 act: inactive; TEAD-YAP inh: inactive

Results for COc1cc(NC(=O)CN2C(=O)c3ccccc3C2=O)ccc1O ?
MITF inh: inactive; GPR151 activ: inactive; FBW7 act: inactive; TEAD-YAP inh: inactive

How did Cn1c2ccccc2c2nnc(NCCc3c[nH]c4ccccc34)nc21 do in these assays?
MITF inh: inactive; GPR151 activ: inactive; FBW7 act: inactive; TEAD-YAP inh: inactive

How did O=C(Cn1cc2c(n1)CCCCC2)N1CCc2ccccc21 do in these assays?
MITF inh: inactive; GPR151 activ: 5.4; FBW7 act: inactive; TEAD-YAP inh: inactive; GPR151 confirm: inactive; GPR119 ag: inactive

What do the screens show for `CN(CCO)c1ncnc2c1nnn2Cc1ccccc1Cl`?
MITF inh: inactive; GPR151 activ: inactive; FBW7 act: inactive; TEAD-YAP inh: inactive

Results for Cc1ccnc(NC(=O)c2ccc(Cl)cc2[N+](=O)[O-])c1 ?
MITF inh: inactive; GPR151 activ: inactive; FBW7 act: inactive; TEAD-YAP inh: inactive

What do the screens show for `C=CSc1sc(Cl)c(N2CCC3(CC2)OCCO3)c1[N+](=O)[O-]`?
MITF inh: inactive; GPR151 activ: 5.2; FBW7 act: inactive; TEAD-YAP inh: inactive; GPR151 confirm: inactive; GPR119 ag: inactive

Results for COc1ccccc1N1CCN(C(=O)c2cc([N+](=O)[O-])cc([N+](=O)[O-])c2)CC1 ?
MITF inh: inactive; GPR151 activ: inactive; FBW7 act: inactive; TEAD-YAP inh: inactive

What do the screens show for `CCOCCOC(=O)c1ccc(NC(=O)COc2ccc(OC)cc2)cc1`?
MITF inh: inactive; GPR151 activ: inactive; FBW7 act: inactive; TEAD-YAP inh: inactive

Results for O=C(NCCc1nnc2n1CCN(Cc1ccccc1-c1ccco1)CC2)C1CCCO1 (stereo unspecified) ?
MITF inh: inactive; GPR151 activ: 7.1; FBW7 act: inactive; TEAD-YAP inh: inactive; GPR151 confirm: inactive; GPR119 ag: inactive

How did CCc1nnc(NC(=O)CN2CCC(O)(c3ccccc3OC)CC2)s1 do in these assays?
MITF inh: inactive; GPR151 activ: 6.5; FBW7 act: inactive; TEAD-YAP inh: inactive; GPR151 confirm: inactive; GPR119 ag: inactive
